In PubChem BioAssay (NCATS):
Values without a mark were called inactive. Active and inactive are the calls of the source. The call rests on the fitted dose curve; in most records, active means well fitted activation curve with a large enough effect; inconclusive means small, poorly fitted or top-dose-only effect, or effect the other way; inactive means flat fitted curve, though single readings scatter.

Test: Cellular Toxicity (caspase-3) Renal Proximal Tubule (AID 667);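 further: cells exposed to compound for 16 hours at 37 °C before detection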;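 on caspase-3 activation: 0% = DMSO basal and 100% = 10 µM staurosporine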
Conditions: renal proximal tubule cells, primary cells freshly taken from rat; Potency: caspase-3 activation; series mostly up to 91.7 µM; caspase-3 activation: at the top concentration
Summary of the method: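 AC50 derived by standard Hill fit of concentration-response data, normalized between DMSO basal and 10 uM staurosporine as 100% stimulation. Cells: primary rat kidney proximal tubule, 16 h treatment at 37 °C.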
Potency means the concentration at half of the fitted maximal effect.

Row | Compound | caspase-3 activation | Potency
1 | Nc1cccc(N)c1 | 1.74% | 
2 | O=CNc1ccccc1 | -3.56% | 
3 | O=[N+]([O-])c1cccc(Cl)c1 | 3.12% | 
4 | ON=C1CCCCC1 | -0.699% | 
5 | C=C(C)C(N)=O | 5.3% | 
6 | Cc1cc(C)c(N)cc1C | -6.28% | 
7 | Nc1c(Cl)cc(Cl)cc1Cl | -11% | 
8 | C1COC1 | -3.78% | 
9 | Nc1ccc(F)cc1F | 15.9% | 
10 | CNc1ccccc1 | -1.23% | 
11 | CCc1ccccc1O | -1.19% | 
12 | CCOC(=O)OCC | 13.4% | 
13 | CCCOCC(C)O (stereo not drawn) | 6.29% | 
14 | O=[N+]([O-])c1c(Cl)cc(Cl)cc1Cl | -4.42% | 
15 | CNC(=O)c1ccccc1 | 5.41% | 
16 | CCCC(Cl)CCCC(Cl)CCC(Cl)CCC(Cl)CCC(Cl)CCCC(Cl)CCC (stereo not drawn) | -3.06% | 
17 | Cc1cccc(C(=O)O)c1 | -10.1% | 

Row | Compound | caspase-3 activation | Potency
18 | O=[N+]([O-])c1ccc(Cl)cc1Cl | 0.231% | 
19 | Nc1cccc(C(F)(F)F)c1 | 6.94% | 
20 | CC(=O)c1nccs1 | -4.78% | 
21 | Cc1ccc2cccnc2c1 | 3.06% | 
22 | CCN(C(=O)N(CC)c1ccccc1)c1ccccc1 | -0.265% | 
23 | O=[N+]([O-])c1ccc2nc[nH]c2c1 | -2.54% | 
24 | CCCCC(CC)COCC1CO1 (stereo not drawn) | 8.27% | 
25 | O=C(O)c1ccccc1[N+](=O)[O-] | 1.53% | 
26 | O=Cc1cccc(Br)c1 | -10.9% | 
27 | C=CCn1c(=O)n(CC=C)c(=O)n(CC=C)c1=O | -1.89% | 
28 | Cc1ccc(Br)cc1 | 2.08% | 
29 | Cc1ccc(C)c([N+](=O)[O-])c1 | 3.85% | 
30 | Nc1nc(CC(=O)O)cs1 | 2.51% | 
31 | CC1=C(/C=C/C(C)=C/C=C/C(C)=C\C=O)C(C)(C)CCC1 |  | 31.6 µM (active)
32 | Cc1ccccc1C#N | 2.69% | 
33 | C=C(C)C(=O)OCCCCCCCCCC | -2.5% | 
